Pf apPOL block: Pf-apPOL inhibitors, biochemical, fluorescence; Plasmodium falciparum apicoplast DNA polymerase (apPOL); Recombinant Pf-apPOL, molecular beacon fluorescence, 1.5 h; inhibition, % at 10 µM; 210,000 compounds, 0.25% hits; AID 1794808, 2022
mHTT CaM bind: mutant huntingtin-calmodulin interaction inhibitors – biochemical, AlphaScreen, primary screen. P42858. AlphaScreen His-mHTT/GST-CaM binding, luminescence. inhibition, % at 15 µM. 190,000 compounds, 3.6% hits. AID 1671202, 2021
Large screens that a line does not name were inactive. Compounds with a hit are over-represented: about 3.6% of the library has one in this group of screens. Rule as the data show it: active = inhibition above about 50%; inactive = the rest.

Cc1cccc(C2=NN(c3ccccc3)[C@H](CO)[C@H]2c2ccc(F)cc2)c1	mHTT CaM bind 81.2
O=C1Nc2ccccc2CCC1NCc1ccccn1 (stereo not drawn)	mHTT CaM bind 71
CC(C)(C)CC(=O)N1CCC(c2cc(N)on2)CC1	none
C[C@@H](c1ccccc1)N1C[C@@H](COCc2ccccc2)Oc2cc(N3CC[C@@H](N(C)C)C3)ccc2S1(=O)=O	mHTT CaM bind 100.2
CCn1c(N2CCC(C(=O)N3CCN(c4ccccc4F)CC3)CC2)cc(=O)n(C)c1=O	mHTT CaM bind 62
COc1ccc(C)cc1NS(=O)(=O)CC(C)C	none
O=C(/C=C/c1ccccc1Cl)NC1CC2CCC1C2 (stereo not drawn)	none
Cc1nnc(C)c2c(C)n(C(C)c3ccccc3)c(C)c12 (stereo not drawn)	mHTT CaM bind 74.5
COc1cc(Cl)c(/C=C2\C(=O)Nc3ccc(Br)cc32)cc1OC	none
Cc1cccc(C)c1NC(=O)c1ccc(OC(C)C)cc1	none
CC(C)C(=O)Nc1c2c(nn1-c1ccc(Oc3ccccc3)cc1)CSC2	mHTT CaM bind 65
COc1ccc(-n2nc3c(c2NC(=O)c2ccccc2)CSC3)cc1	none
Cc1ccc(C(c2ccc(C)o2)c2cc3c(cc2[N+](=O)[O-])OCO3)o1	mHTT CaM bind 72
CCOC(=O)C1CCN(C=C(C#N)S(=O)(=O)C(C)(C)C)CC1	none (no result: mHTT CaM bind)
Clc1ccc(CN2CCc3nc(N4CCN(c5ncccn5)CC4)ncc3C2)cc1	mHTT CaM bind 100
CCOC(=O)c1cccc(NC(=O)C2CCCN(C(=O)c3ccccc3F)C2)c1 (stereo not drawn)	none
Cc1ccc(C2CC(c3ccccc3)=NN2C(=O)CN2CCOCC2)cc1 (stereo not drawn)	none
CSc1ccc(/C=C2\SC(=O)N(CN3CCCCC3)C2=O)cc1	none
CCc1ccc(NC(=O)C23CCC(C2)C(C)(C)C3=O)cc1 (stereo not drawn)	none
NS(=O)(=O)c1ccc2c(c1)C1C=CCC1C(c1cccc3ccccc13)N2 (stereo not drawn)	mHTT CaM bind 94 (no result: Pf apPOL block)
O=C(CCS(=O)(=O)c1cccc2nsnc12)NCC1COc2ccccc2O1 (stereo not drawn)	none
Cc1ccsc1/C=C1\SC(c2ccccc2)=NC1=O	none
COc1cc(OC)c(C2C3=C(CCCC3=O)Nc3ncnn32)cc1OC (stereo not drawn)	none
COc1ccc(OC)c(NC(=O)c2c(N)sc3c2CCC3)c1	none
Cc1cccc(NC(c2ccc(O)cc2)c2ccc3ccc(C)nc3c2O)n1 (stereo not drawn)	mHTT CaM bind 97
O=C(NC1CC2CC1CN2C(=O)c1ccncc1)c1ccccc1 (stereo not drawn)	none
CCn1c(SC)nc2c(c1=O)SCC2	none
Cn1cnc2cc(CNC(=O)c3cccs3)ccc21	none
O=C(Nc1nnc(C2CC(=O)N(c3ccccc3)C2)o1)c1ccccn1 (stereo not drawn)	mHTT CaM bind 100
N#Cc1c(C(F)(F)F)cc(-c2cccs2)nc1SCC(=O)Nc1ccc([N+](=O)[O-])cc1	Pf apPOL block 64
Cc1nc(-c2ccccc2)sc1C(=O)N1CCC(CC(=O)NC2CCCCC2)CC1	none
CCOc1ccc2nc(C)cc(Nc3cc(Cl)ccc3OC)c2c1	none
O=C(O)c1cc(N2C(=O)C3C4c5ccccc5C(c5ccccc54)C3C2=O)ccc1Cl (stereo not drawn)	none
Cc1nc2c(C(=O)NCCC(C)C)cnn2c(C)c1Cc1cccc(Cl)c1	none
COc1cccc(-c2nnc3n2N=C(c2ccc(O)c(O)c2)CS3)c1	mHTT CaM bind 52
CCc1ccc(S(=O)(=O)N=C2C=CC(=O)C=C2)cc1	none
CCN1CCN(C(=O)c2cnc(-c3ccccc3)nc2N2CCSCC2)CC1	none
Cc1cccc(-n2nc3c(c2NC(=O)/C=C/c2ccc4c(c2)OCO4)CS(=O)(=O)C3)c1C	none
CC1CCN(CCCNc2ccc(-c3nc(-c4ccc(F)cc4)no3)cn2)CC1	none
Cc1ccc(C(O)C#CC23CC4CC(CC(C4)C2)C3)o1 (stereo not drawn)	mHTT CaM bind 87.0
N#CC1=C(N)OC2=C(CC/C2=C\c2cccc(F)c2)C1c1cccc(F)c1 (stereo not drawn)	mHTT CaM bind 94
COc1ccccc1OCC(O)CN1CCN(c2ccc(F)cc2)CC1 (stereo not drawn)	none

Source: PubChem BioAssay (University of Kansas High Throughput Screening Laboratory)
